The full list was thinned out, with hits kept by preference.
12-LOX inh: ALOX12 (human) lipoxygenase inhibition; hit rate 1.1% among 580,000; Potency, µM (titrated, usually from 108 µM), most hits filed as inhibitors; purified 12hLO, xylenol orange hydroperoxide absorbance
Target sequence (P18054 whole entry, looked up): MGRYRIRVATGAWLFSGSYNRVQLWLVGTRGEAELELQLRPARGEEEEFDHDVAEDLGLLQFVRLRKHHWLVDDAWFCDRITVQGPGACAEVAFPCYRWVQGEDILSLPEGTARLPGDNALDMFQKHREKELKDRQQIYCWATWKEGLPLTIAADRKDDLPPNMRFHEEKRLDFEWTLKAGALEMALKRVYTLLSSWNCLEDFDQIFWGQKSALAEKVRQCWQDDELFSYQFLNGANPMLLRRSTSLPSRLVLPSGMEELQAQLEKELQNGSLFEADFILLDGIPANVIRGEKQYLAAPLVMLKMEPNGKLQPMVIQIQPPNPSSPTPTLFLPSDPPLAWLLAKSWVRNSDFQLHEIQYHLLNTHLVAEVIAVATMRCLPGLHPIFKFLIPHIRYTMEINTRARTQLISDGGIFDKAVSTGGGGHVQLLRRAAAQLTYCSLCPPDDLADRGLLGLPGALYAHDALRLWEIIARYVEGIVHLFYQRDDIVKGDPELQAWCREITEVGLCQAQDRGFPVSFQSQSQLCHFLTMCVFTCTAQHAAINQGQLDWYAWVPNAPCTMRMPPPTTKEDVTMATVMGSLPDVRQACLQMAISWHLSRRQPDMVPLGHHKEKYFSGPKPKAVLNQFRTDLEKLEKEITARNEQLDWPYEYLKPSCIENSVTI
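Hydroperoxide product was detected by ferrous iron/xylenol orange as the 573 to 405 nm absorbance ratio. Arachidonic acid at 40 uM (final) was turned over for 30 min at room temperature by 150 nM human 12hLO, pH 7.0 Hepes buffer, after 15 min compound preincubation.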
IL-1B inflam inh: inflammasome signaling inhibition, IL-1 beta readout; hit rate 4.7% among 360,000; THP-1 LPS/ATP IL-1B secretion, AlphaLISA, 16 h; hits give low values; AID 743279; activity change, % at 57.5 µM; in the data active = activity change below about -50%; inconclusive = mostly about -30% to -49%
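THP-1 cells pretreated 1 hr with compounds (up to 57.5 uM final), then stimulated with LPS (250 ng/mL final) plus ATP (1.25 mM final); secreted IL-1B measured by AlphaLISA after 16 hr, decreased signal indicating inhibition.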
TDP1 cell noCPT: qHTS for Inhibitors of human tyrosyl-DNA phosphodiesterase 1 (TDP1): qHTS in cells in absence of CPT | DT40 Tdp1-/- hTDP1 cells, no CPT, ATP luminescence, 48 h | hit rate 15% among 420,000 | AID 686978, 2013 | Potency, µM (doses to about 46.2 µM), usual class: inhibitors; note: nearly all actives have a fitted effect of over 55% in size
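Readout: luminescence from CellTiter-Glo after 30 min in the dark at RT. Cells: DT40 Tdp1-/- with stable hTDP1, 400/well. Exposure: compounds alone, ≥48 hr, 37 °C.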
HT1080 IDH1KD tx: toxicity to HT-1080 IDH1 knockdown cells (counter line); HT-1080 IDH1 knockdown viability, ATP luminescence, 48 h; hit rate 2% among 360,000; Potency, µM (series often up to 46.1 µM), hits mostly cytotoxic
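Assay cells: HT-1080 with IDH1 knockdown, 750 per well, RPMI/5% FBS. Exposure: 48 h at 37 °C following 2 h pre-incubation. Read: CellTiter-Glo luminescence; fitted concentration-response, curve class assigned.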
DT40 TDP1 CPT: DT40-hTDP1 cell growth loss with CPT | chicken DT40 Tdp1-/-;hTDP1 cells + 20 nM CPT, ATP luminescence, 48 h | hit rate 12% among 420,000 | Potency, µM (titrated, usually from 46.2 µM), hits mostly inhibitors; note: nearly all actives have a fitted effect of over 55% in size
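Cell growth measured by CellTiter-Glo luminescence after a minimum 48 h, 37 C compound exposure with 20 nM CPT in Tdp1-knockout DT40 cells stably expressing hTDP1, seeded 400/well; qHTS titration format.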
HT1080-NT tox: kills 2HG-producing HT-1080-NT fibrosarcoma cells | HT-1080-NT fibrosarcoma viability, CellTiter-Glo ATP luminescence, 48 h | Potency, µM (highest dose often 46.1 µM), hits mostly cytotoxic | hit rate 1.6% among 360,000;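 note: NT is the 2HG producing partner of a matched IDH1 knockdown line; nearly all actives have a fitted effect of over 55% in size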
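Luminescent CellTiter-Glo readout after 48 hours of compound exposure at 37 degrees C defined viability of HT-1080-NT cells. Activity was normalized to DMSO wells and cell-free media wells; concentration-response curves were fitted and assigned curve classes.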
Numbers stand for hits; 0 = inactive; ? = inconclusive; - = no result shown. Unless noted, calls come from the whole dose curve; as a rule, active = well fitted curve in the direction sought with a large enough effect; inconclusive = small, poorly fitted or top-dose-only effect, or another doubt; inactive = no such curve, though single readings can be large; an effect the other way counts as inactive or inconclusive.

SMILES	12-LOX inh	IL-1B inflam inh	TDP1 cell noCPT	HT1080 IDH1KD tx	DT40 TDP1 CPT	HT1080-NT tox
COc1ccc(CNc2ncnc3ccc(-c4c(C)noc4C)cc23)c(OC)c1	?	-	?	-	0	-
CCC(CO)Oc1cc(NCc2cccc(OC)c2)c2ncn(C(C)C)c2c1 (configuration not stated)	0	0	?	0	20.6µM	0
Cc1ccc(-n2nc3c(=O)n(CC(=O)NCCCc4ccccc4)nc(C)c3c2C)cc1	0	0	23µM	?	?	0
COc1cc(/C=N/n2cnc3scc(-c4cccs4)c3c2=O)cc(OC)c1OC	0	0	2.9µM	?	4.6µM	?
COc1ccc(OC)c(NC(=O)CSc2nc3n[nH]c(C)c3c(=N)n2-c2cccc(Cl)c2C)c1	0	0	16µM	23µM	?	0
CCCCc1n[nH]c2c1/C(=N/O)CC(c1ccccc1)C2 (configuration not stated)	0	-58	?	?	?	?
CCc1c(C)nc(-n2nc(C)cc2NC(=O)COc2ccc(C(C)C)cc2)[nH]c1=O	0	-	-	-	-	-
CC(C)N(CCO)Cc1nc(N2CCOCC2)c2cc(Cl)ccc2n1	?	-	20.6µM	-	?	-
COc1ccccc1-c1cc(C(=O)NCc2c(C)cc(C)[nH]c2=O)c2c(c1)ncn2C	0	-	-	-	-	-
COc1ccc(C(=O)NCc2ccc3c(c2)CCN3C(=O)c2ccc(F)cc2)cc1	0	-	21µM	-	?	-
c1ccc2c(N=NN3CCCCC3)ccnc2c1	-	-	?	-	0	-
OCC1(Cc2ccc(F)cc2)CCCN(Cc2ccc(F)cc2Cl)C1 (configuration not stated)	?	0	26µM	?	0	?
COc1ccccc1NC(=S)NCc1ccccc1	?	0	0	0	0	0
CC(CCCN1CCCC1)Nc1ccnc2cc(Cl)ccc12 (configuration not stated)	0	?	23µM	?	?	0
COCCCN1C(=O)C(=O)/C(=C(/O)c2ccc(C)cc2)C1c1ccccc1 (configuration not stated)	7.08µM	0	0	0	0	0
Cc1ccc(S(=O)(=O)c2nc(-c3ccccc3Cl)oc2N2CCCCCC2)cc1	0	-	18µM	-	23µM	-
CSc1ccc(C)c(C(N)=O)c1	0	-	-	-	-	-
Cc1cc(Oc2cccnc2)ccc1NC(=O)Cc1c[nH]c2ccccc12	0	-	-	-	-	-
O=C(NC(=S)NCCC1=CCCCC1)c1cccs1	11.2µM	-	-	-	-	-
CC(C)C(=O)Nc1nc(-c2ccc([N+](=O)[O-])cc2)cs1	0	0	4.6µM	0	9.2µM	0
CN1C[C@@H]2C(c3ccc(C(F)(F)F)cc3)C3(c4cccnc4)CC2(C3)[C@H]1c1ccccc1 (some centres not stated)	?	?	18µM	0	?	?
Cc1ccc(CC(C(=O)NCCC23CC4CC(CC(C4)C2)C3)C(C)C(=O)O)cc1 (configuration not stated)	0	-	-	-	-	-
O=C1CCCC(O)=C1C(C#Cc1ccccc1)C1=C(O)CCCC1=O	-	-99	5.2µM	?	3.7µM	?
CCn1nc(C2CCOCC2)nc1C1(c2ccccc2)CC1	0	-	-	-	-	-
O=C(Nc1ncn(Cc2ccccc2)n1)c1cc(S(=O)(=O)N2CCCC2)c(Cl)cc1Cl	0	-	-	-	-	-
COc1ccc(C(CNC(=O)c2oc3cc(C)c(Cl)cc3c2C)N2CCCCC2)cc1 (configuration not stated)	0	0	?	0	13µM	0
O=C(CCS(=O)(=O)c1ccccc1)Nc1nnc(C(F)(F)F)s1	0	0	13µM	18µM	?	?
Cc1cccc(N2CCN(C(=O)CCN3C(=S)NC(C)(C)CC3C)CC2)c1C (configuration not stated)	?	0	?	0	?	0
